Reference: PubChem BioAssay AID1851 (National Center for Advancing Translational Sciences (NCATS), 2009)
In all, about 16,000 compounds went through this assay and about 2,600 (16%) were called active. Roughly 20% stayed inconclusive and do not appear here. The call rests on the fitted dose curve; in most records, active means well fitted curve in the direction sought with a large enough effect; inconclusive means small, poorly fitted or top-dose-only effect, or effect the other way; inactive means no such curve, though single readings can be large or run the other way. These entries were drawn from the full list.

Target: Cytochrome P450 2D6 (Homo sapiens) (UniProt P10635)
Assay: Cytochrome panel assay with activity outcomes
Conditions: recombinant CYP, pro-luciferin dealkylation, luminescence, p450-cyp2d6; series mostly up to 57.1 µM; activity, negative = inhibition: at the top concentration
On the % scale 0 is the no-effect control and ±100 the full control effect.

Sequence of Cytochrome P450 2D6 (Homo sapiens) (P10635 whole entry, looked up): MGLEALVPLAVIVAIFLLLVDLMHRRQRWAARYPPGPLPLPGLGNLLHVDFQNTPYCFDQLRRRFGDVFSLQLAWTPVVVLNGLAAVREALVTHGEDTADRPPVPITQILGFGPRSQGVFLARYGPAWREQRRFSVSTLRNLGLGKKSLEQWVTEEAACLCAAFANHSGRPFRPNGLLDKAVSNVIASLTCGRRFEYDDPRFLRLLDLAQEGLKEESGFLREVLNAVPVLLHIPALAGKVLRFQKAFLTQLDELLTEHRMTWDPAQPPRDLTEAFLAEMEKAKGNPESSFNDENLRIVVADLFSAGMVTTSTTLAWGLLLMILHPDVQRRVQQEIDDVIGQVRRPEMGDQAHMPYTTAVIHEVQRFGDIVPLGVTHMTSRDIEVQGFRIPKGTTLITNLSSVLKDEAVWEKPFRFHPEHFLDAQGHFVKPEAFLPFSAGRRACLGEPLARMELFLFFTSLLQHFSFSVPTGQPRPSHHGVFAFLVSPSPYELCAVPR

activity, negative = inhibition, inactive:
O=C(NCC1CCCO1)c1onc(CSc2ccccc2F)c1C(=O)O (configuration not stated) 0.926%
NS(=O)(=O)c1cc2c(cc1Cl)N[C@@H](CC1CCCC1)NS2(=O)=O -1.3% [at 25.6 µM]
Cc1ccc(OCC(=O)NNC(=O)c2cc3ccccc3o2)cc1 3.8%
COCCn1c(=O)c(-c2cc(F)cc(F)c2)nc2cnc(N3CCOCC3)nc21 9.89%
COc1n[nH]c2nncnc12 4.07%
COc1ccc(-n2c(=S)[nH]c3cc(C(=O)NCCCN4CCCC4=O)ccc3c2=O)cc1 -6.32%
Nc1[nH]c(=S)[nH]c(=O)c1N=Nc1c(Br)cc(S(N)(=O)=O)cc1Br 7.23% [at 11.4 µM]
C[C@@]1(C(NC(=O)c2cccs2)c2ccc(-c3ccccc3)cc2)C[C@H]1C1CCCCC1 (some centres not stated) 7.48%
Cc1cc(NC(=O)c2nn(C)c(C)c2[N+](=O)[O-])no1 14.3%
Cc1cnc(CNc2ncncc2-c2ccoc2)cn1 -4.95%
CO[C@H]1COC(=O)[C@@H](C)COC(=O)[C@@H](COCc2ccccc2)NC(=O)C/C=C\[C@H]1C 6.49% [at 11.4 µM]
COC(=O)Cn1cnc(=O)c(C#N)c1/C=C/N(C)C 3.9%
CC(Cc1ccccc1)N/C=C1\CC(=O)NC1=O (configuration not stated) 8.16%
Cc1ccc(S(=O)(=O)N/N=C/c2cccn2-c2ccc(Cl)cc2)cc1 3.13%
Cc1ccc(S(=O)(=O)N2CCN(C(=O)C3COc4ccccc4O3)CC2)cc1C (configuration not stated) -29.7%
CCCN1C(=O)/C(=C/c2ccc(C)s2)SC1=Nc1ccc(OC)cc1 -20.9%
CC(C)NC(=O)CSc1nnc(C2CC2)n1-c1ccccc1 -9.8%
CCNC(=O)C1CC(=O)OC12CCCCC2 (configuration not stated) 20.8%
O=C(O)CSc1cc(C(F)(F)F)nc(-c2ccccn2)n1 -6.18%
Cc1noc(C)c1COc1cccc(C(=O)OCC(=O)N2CC(=O)Nc3ccccc32)c1 0.688%
O=C(O)Cc1ccc2ocnc2c1 19.2%
COC(=O)c1scc(C)c1NC(=O)Cc1ccccc1 -2.62%
CCOC(=O)C1=C(C)Nc2ncnn2C1c1cccnc1 (configuration not stated) 3.65%
CCOC(=O)Cc1c(C)nc2c(C#N)c[nH]n2c1=O 0.121%
O=C(NN=C1c2ccccc2-c2ccccc21)c1ccccn1 -9.72%
O=C(/C=C/c1ccc(Br)cc1)NC1CCCCCC1 -29.1%
O=C1CCCC=C1[C@H](O)c1ccc([N+](=O)[O-])cc1 -11.2% [at 11.4 µM]
C[C@@](N)(C(=O)O)c1ccc(S(=O)(=O)O)cc1 -0.825%
[O-][N+]1(CC[N+]2([O-])CCCCC2)CCCCC1 3.01% [at 11.4 µM]
CC(=O)NCCNc1cc(-c2ccccc2C(F)(F)F)ncn1 -2.78%
COc1ccc(Oc2ncc3nc(-c4cc(F)cc(F)c4)c(=O)n(C)c3n2)cc1 5.83%
CC(C)(C)NC(=O)Cn1cnc([N+](=O)[O-])n1 -7.65%
O=C(NCCO[N+](=O)[O-])c1cccnc1 -17.2%
CCCCC[C@H](CC(=O)NO)C(=O)N[C@@H](C(=O)N1CCC[C@H]1CO)C(C)C -6.29%
CCOC(=O)C1=C(N)n2c(s/c(=C\c3ccco3)c2=O)=C(C(=O)OCC)C1c1ccco1 (configuration not stated) 21.8%
O=C(O)CSc1ncnc2sc3c(c12)CCC3 -4.52%
Cc1ccc2cn[nH]c2c1NC(=S)NC(=O)c1ccccc1 -0.296%
CN(C)/C=C/C(=O)c1ccc(F)cc1 -12.3%
CC1(C)OC(=O)NC1=O -0.739% [at 25.6 µM]
O=c1cnc2cnc(N3CCOCC3)nc2n1C1CC1 3.75%
CCCCNC(=O)CSc1nc2cc(OC)c(OC)cc2c(=O)n1Cc1ccc(OC)cc1 -21.3%
NC(=NCCC[C@H](N)C(=O)O)NO 5.27%
CCCNC(=O)OC[C@@H]1O[C@H](CCO/N=C(\C)CCN2CCc3nc(CC)c(CC)cc3C2)C=C[C@@H]1Oc1ccc(OC)cc1 -13.6% [at 11.4 µM]
COc1ccc(N2CCN(c3nc(Nc4ccc(F)cc4)nc(OC)n3)CC2)cc1 0.148%
CCNc1ncc2ncc(=O)n(Cc3ccc(F)cc3)c2n1 -8.79%
CO[C@@H]1COC(=O)[C@H]2CCCN2C(=O)[C@@H](C)COC(=O)CCC[C@H]1C 12% [at 11.4 µM]
CS(=O)(=O)Nc1cccc(-c2nc(NCCN3CCOCC3)c3ccccc3n2)c1 -16.5%
Cc1ccc(-c2nc3ccccc3o2)cc1NC(=O)Cc1cccs1 28.6%
COc1cc(-c2nnc(-c3ccc(N4CCOCC4)cc3)o2)cc(OC)c1OC -3.51%
C[C@H]1C2=C3C(CC[C@H]4C(OCc5ccc(F)cc5C(F)(F)F)OC[C@](C)([C@@H]34)N(C(=O)OC(C)(C)C)C2)C(CO)C1CO (some centres not stated) -7.43%
O=C(Oc1ccccc1N1C(=O)C2CCCCC2C1=O)c1ccccc1 (configuration not stated) -2.61%
C[C@@H]1O[C@H]2C3=C(C(=O)[C@H]4O[C@@H]4[C@H]3O)[C@@H]1[C@@H]1[C@@H](C)OC=C3[C@H](O)[C@H]4O[C@@H]4/C(=N\OCc4ccccc4)[C@]312 -8.47% [at 11.4 µM]
C=CCSc1nc2c(sc3nc(C)cc(C)c32)c(=O)[nH]1 2.23%
CCCc1nnc(SCC(=O)N2CCCCC2C)n1CCCOC (configuration not stated) 11.7%
Cc1c(NC(=O)/C=C/c2cn(-c3ccccc3)nc2-c2ccc(F)cc2)c(=O)n(-c2ccccc2)n1C -0.729%
Oc1ccc(Cn2cc[nH]c2=S)cc1 -3.56%
CCOC(=O)C(=Cc1ccc(F)cc1)C(=O)OCC -19%
COc1ccc2c(c1)CCc1sc(NC(=O)c3ccc(C)cc3)nc1-2 -10.9%
CN1CCN(c2ncc3nc(-c4cc(F)cc(F)c4)c(=O)n(CCc4ccccc4)c3n2)CC1 -8.55%
Cc1nc2cnc(N3CCN(C)CC3)nc2n(Cc2ccc(F)cc2)c1=O -5.66%
C(=C1/CCCC2=C1Nc1ncnn1C2c1ccccc1)/c1ccccc1 (configuration not stated) 2.54%
CC1(C)CC(=O)C(C=NCCN2CCN(C(=S)Nc3ccc(F)cc3)CC2)=C(O)C1 -0.562%
CCOC(=O)N/N=C1/C[C@@H](O)[C@@H](O)[C@@H]2[C@@H]3C(=O)N([C@@H](C)c4ccccc4)C(=O)[C@H]3CC[C@H]12 18.4% [at 11.4 µM]
COc1c(NC(C)=O)c2ccccc2c2ccccc12 -0.0075% [at 11.4 µM]
C[C@@H](C(=O)Cc1ccc2ccccc2c1)[C@@H]1C[C@@]1(C)[C@@H](NP(=O)(c1ccccc1)c1ccccc1)c1ccccc1 6.45%
COc1ccc(OC)c2[nH]c(=O)c(CCNC(=O)c3ccc(S(=O)(=O)N(C)C)cc3)cc12 4.82%
CC(C)Nc1cc(C(F)(F)F)nc(-c2ccccn2)n1 14.4%
COCCn1nc2cc(C(=O)NCC34CC5CC(CC(C5)C3)C4)ccc2c1OC -16.5%
CCCN(CCC)CCCNC(=O)c1cc2cc3ccc(OC)cc3nc2o1 -16.6%
COc1cccc(/C(O)=C2/C(=O)C(=O)N(c3cc(C)on3)C2c2cccs2)c1 (configuration not stated) -0.296%
COc1ccc2c(C)cc(N3CCOCC3)nc2c1 -26.1%
O=C(Cn1cnc([N+](=O)[O-])c1)NCc1ccc(F)cc1 -12.5%
COc1ncc2nc(CCc3ccccc3)c(=O)n(-c3ccccc3)c2n1 -10.4%
COC(=O)C1CCC(C)(C(=O)Nc2ccccc2)C1(C)C (configuration not stated) -19.3%
O=C(O)[C@@H]1CS[C@@]2(CCCN(Cc3ccccc3)C2)N1 -2.15% [at 11.4 µM]
NNC(=O)Cc1cccnc1 8.36% [at 11.4 µM]
COc1cccc2cc(NC(=O)C3CCCCC3)c(=O)oc12 5.46%
Cc1nc2cncnc2n(-c2ccccc2)c1=O -8.35%
CN(C)CCNCCN 8.7% [at 11.4 µM]
O=C(Nc1ccc(F)cc1Cl)c1ccc2c(=O)n3c(nc2c1)CCCCC3 12.7%
O=C(CCS(=O)(=O)c1cccc2nsnc12)NC1CCCCC1 -19.1%
CCNc1ncc2nc(-c3ccccc3)c(=O)n(Cc3cccs3)c2n1 -15.8%
COc1ccc(COC(=O)N/N=C2/C[C@@H](O)[C@@H](O)[C@@H]3[C@H]4C(=O)N(c5ccc(F)cc5F)C(=O)[C@@H]4CC[C@H]23)cc1 -14.9% [at 11.4 µM]

AC50, active:
Cc1cccc(CNc2ccnc(-c3ccccc3CN(C)C)n2)c1 2.51 µM
CC1(C)Cc2c(sc3nc(SCC(=O)NCc4ccccc4)n(-c4ccccc4)c(=O)c23)CS1 3.55 µM
C=CCC(C)(NCc1ccccc1)c1ccco1 (configuration not stated) 3.98 µM
Fc1ccc(C2CC(c3ccco3)=NN2c2ccccc2)cc1 (configuration not stated) 8.91 µM
COc1ccc(CCNC(=O)CCCCCN2C(=O)c3ccccc3C2=O)cc1 5.01 µM
CC1(C)N=C(N)N=C(N)N1c1cccc(OCc2cccc(N)c2)c1 2.51 µM
CCOc1c2ccc(C(=O)NCCCCc3ccccc3)cc2nn1CC 0.794 µM
CO/N=C(\C)CCN1CCCc2nc(C)c(C)cc21 3.98 µM
CC1CC2(CCCCC2)N2C(=O)C(=O)c3cccc1c32 (configuration not stated) 7.94 µM
CCCN1C2=NCCCN2c2ccccc21 7.08 µM
O=C(CCNC(=O)Cn1ccc2ccccc2c1=O)NCCCN1CCN(c2ccc(F)cc2)CC1 10 µM
NCCCCCCNS(=O)(=O)c1cccc2c(Cl)cccc12 12.6 µM
c1ccc(C2CCC(N3CCC(N4CCCCC4)CC3)CC2)cc1 (configuration not stated) 14.1 µM
N#Cc1cccc(-c2nc(NCc3ccccc3)c3ccccc3n2)c1 10 µM
CC(=O)SC[C@@H](Cc1ccccc1)C(=O)NCC(=O)OCc1ccccc1 0.316 µM
Cc1cccc(CNc2ccnc(-c3ccccc3Cl)n2)c1 15.8 µM
CN(C)c1ccc(-c2ccc3ncnc(-n4ccnc4)c3c2)cc1 20 µM
O=S(=O)(Nc1ccc(Cc2ccncc2)cc1)c1cccs1 0.355 µM
Cc1ccccc1-c1cncnc1NC1CCNCC1 10 µM
